# Assay results as given in the OligoGym collection.
# Molecular target: NRN1
# Assay: pooled miR-30 sensor sort-seq; sequence = guide strand
# Details: shRNA
# Also: reference of the scale not given here.
row,Sequence,sensor-assay potency score (higher = more potent)
1,TTCGTCTTGTCGTCCAGGCCCT,-0.542
2,TCGTCTTGTCGTCCAGGCCCTG,-1.79
3,TTCTTTTCTCAGTTTATCCCAC,-0.535
4,TTGTCGTCCAGGCCCTGCGGGT,-1.62
5,TCAGTGAAATATATCTGCCGTT,-1
6,TGATGTTCGTCTTGTCGTCCAG,-0.489
7,ATCAGTGAAATATATCTGCCGT,-0.0404
8,TTGGATGTTGAGGTTTTTGGAT,-0.637
9,TTATCCCACATATCTTTCGCCC,-1.13
10,TTGAAGACCGCATCGCACTTGC,0.325
11,TTGATGTTCGTCTTGTCGTCCA,0.18
12,TCTTGATGTTCGTCTTGTCGTC,-0.712

# Molecular target: NRTN
# Assay: as above
# Details: shRNA
row,Sequence,sensor-assay potency score (higher = more potent)
1,TCGTCCTCGTAGGCCGTCGGGC,-1.36
2,TATCTCAGTACAGTTATCGCGA,0.0428
3,TCGTCGCAGCCCGAGGTCGTAG,-1.65
4,AACAGCACCGTCTCGTCGGACG,-1.59
5,TGCACCGTGTGGTAGCGGCTGT,-1.01
6,ATGGACAGCACGGAGCTGCAGA,-1.37
7,TGGCGCAGTCGTCGCAGCCCGA,-1.96
8,TCTCAGTACAGTTATCGCGAGA,-1.15
9,TCCTCGTAGGCCGTCGGGCGGC,-1.9
10,TAGCGGAACAGCACCGTCTCGT,-0.209

# Molecular target: NRXN1
# Assay: as above
# Details: shRNA
row,Sequence,sensor-assay potency score (higher = more potent)
1,TAGAATTAATCCATCTAGGGAT,-0.432
2,ATTGTTGCAAGCACACACCTTG,-0.22
3,TTTTGAGACAAGTCGTAGCAGA,-0.143
4,TTGAACTTCAGCCATTTGCCGG,-0.927
5,TAAAGATATATGTCGTCCCAGG,-1.02
6,TATTTTTATATACAACCTCTTT,-1.15
7,TATCATTGAGGTTATAGCCAGC,-0.792
8,TATTTCTATACAAGTGTCCATT,-1.16
9,AAGATTGACATAATCAGCCGAT,0.46
10,TTTGTGTCAATCTTTACAGTGT,0.163
11,TTTCTTTAGCTACTCCTCCTAT,-0.523
12,TAAGTTTATATTATGTCTCAGA,-0.557

# Molecular target: NT5C3L
# Assay: as above
# Details: shRNA
row,Sequence,sensor-assay potency score (higher = more potent)
1,ATTGGACTCTCTAACCACCTGG,0.547
2,TTGGACTCTCTAACCACCTGGG,0.443
3,TATCTGAAACTTCTGAATCTTC,-0.418
4,AAACTTCTGAATCTTCTGCTGA,-0.000526
5,TTGCATTGGACTCTCTAACCAC,-0.0742
6,TTGTGTGCTTTGGTCCACCATT,-1.32
